Compounds with a hit are over-represented: about 2.6% of the library has one in this group of screens.
Gli-Sufu block: antagonists of Gli-Sufu signaling | AID 588413 | inhibition, % at 5 µM | Sufu-KO-LIGHT fibroblasts, Gli luciferase reporter luminescence | actives 0.74% (n = 340,000);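 active means inhibition above about 55%, limit read from the data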
H9c2 protect: modulators protecting cardiomyocytes from myocardial damage | actives 0.63% (n = 360,000) | AID 588492 | protection from H2O2 cell death, % at 20 µM | H9c2 cardiomyocytes, H2O2 injury protection, ATPLite, 2 h;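 active means compounds giving at least 50% protection of heart cells from peroxide-induced death in the single-dose screen, raw or plate-pattern-corrected value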
697 NFkB inh: lowers PMA/ionomycin-induced NF-kB signal in 697 B cells. 697 B-cell NF-kB luciferase reporter, 16 h. inhibition, % at 4 µM. actives 0.33% (n = 330,000). AID 435022; in the data active means inhibition above about 35%
COUP-TFII inh: blocks human COUP-TFII nuclear receptor; AID 686940; P24468; actives 0.7% (n = 370,000); inhibition, % at 8.6 µM; HEK293T NGFI-A luciferase reporter, luminescence;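 active means inhibition above a per-plate cutoff, mean inhibition of test wells between control levels plus 3 SD, cut at about 38% in these data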;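 further: cells cotransfected with COUP-TFII expression vector driving the NGFI-A reporter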
Target sequence (P24468 whole entry, looked up): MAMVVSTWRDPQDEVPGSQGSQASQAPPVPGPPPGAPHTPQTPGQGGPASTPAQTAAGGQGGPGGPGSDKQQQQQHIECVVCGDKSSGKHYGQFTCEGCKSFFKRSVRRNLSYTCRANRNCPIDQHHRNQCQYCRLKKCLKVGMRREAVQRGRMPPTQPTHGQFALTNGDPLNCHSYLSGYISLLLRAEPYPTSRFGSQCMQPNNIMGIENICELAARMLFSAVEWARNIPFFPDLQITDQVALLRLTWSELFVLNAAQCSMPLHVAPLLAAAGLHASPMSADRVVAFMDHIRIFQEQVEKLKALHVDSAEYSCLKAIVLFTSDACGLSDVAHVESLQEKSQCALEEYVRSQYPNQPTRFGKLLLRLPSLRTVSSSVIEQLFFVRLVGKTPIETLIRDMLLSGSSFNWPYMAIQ
TAG inh: triacylglycerol accumulation inhibition. inhibition, % at 12.5 µM. actives 0.66% (n = 230,000). H9c2 cells, Nile Red lipid (TAG) fluorescence; cells loaded with 200 µM oleic acid;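 active means pattern-corrected inhibition of lipid staining of at least 50% with the nuclear-stain viability signal not falling by more than 50%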
Jurkat NFkB inh: lowers PMA/ionomycin-induced NF-kB signal in Jurkat cells | PMA/ionomycin-induced NF-kB luciferase reporter, luminescence | inhibition, % at 4 µM | actives 0.53% (n = 330,000) | AID 435003; in the data active means inhibition above about 50%
Gal4-VP16 ctr: VP16 inhibition counter-screen for COUP-TFII; shares compounds with COUP-TFII inh; HEK293 Gal4-VP16 luciferase reporter, luminescence; inhibition, % at 8.5 µM; actives 25% (n = 2,500); AID 687007; in the data active means inhibition above about 13%
NR2F2 inh conf: confirmation of human COUP-TFII (NR2F2) inhibitors; shares compounds with COUP-TFII inh; HEK293 NGFI-A luciferase reporter, luminescence; inhibition, % at 8.5 µM; actives 45% (n = 2,500); AID 687008;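 active means mean inhibition over three repeats above a set limit taken from the earlier primary screen, cut at about 38% in these data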
Numbers stand for hits; 0 = inactive; - = no result shown.

SMILES | Gli-Sufu block | H9c2 protect | 697 NFkB inh | COUP-TFII inh | TAG inh | Jurkat NFkB inh | Gal4-VP16 ctr | NR2F2 inh conf
Cc1cc(C)c2[nH]c(=O)c(=O)[nH]c2c1 | 0 | 0 | 0 | 0 | 0 | 0 | - | -
COc1ccc(-c2cn3c(C)c(C(=O)Nc4ccncc4)sc3n2)cc1 | 0 | 0 | 0 | 47 | 0 | 0 | 0 | 0
Cc1cccnc1NC(=O)CNC(=O)c1cccs1 | 0 | 0 | 0 | 0 | 0 | 0 | - | -
Cc1ncsc1C(=O)Nc1nc2c(s1)CCCC2 | 0 | 0 | 0 | 0 | - | 0 | - | -
COc1ccc(C(C)=O)cc1CSc1nnc(Nc2ccc(C)cc2)s1 | 0 | 0 | 0 | 42 | - | 0 | 0 | 0
O=C(N/N=C/c1ccc([N+](=O)[O-])o1)c1ccc2c(c1)OCO2 | 0 | 0 | 0 | 53.9 | - | 0 | 45.1 | 44.4
Cc1ccccc1CS(=O)(=O)Cc1ccc(C(=O)Nc2ccc(F)cc2)o1 | - | - | - | 52.9 | - | - | 0 | 0
COc1ccc(-c2cc(-c3nnc(SCC(=O)N4CCOCC4)n3N)[nH]n2)cc1 | - | - | - | 0 | - | - | - | -
CCOC(=O)CC[C@@H]1CC[C@]2(CCCN(C(=O)C3CCCC3)C2)O1 | - | - | - | 0 | - | - | - | -
CCOC(=O)C1(Cc2ccc(Cl)cc2)CCN(C(=O)c2sc(C)nc2C)CC1 | 0 | 0 | 0 | 42 | 0 | 0 | 0 | 0
CCCCCCCCN1C(=O)N2Cc3ccccc3C2CS1(=O)=O (stereo not drawn) | - | - | - | 0 | - | - | - | -
CC1(C(=O)Nc2ccc3[nH]ncc3c2)CCN1C(=O)Cc1ccc(-c2ccccc2)cc1 (stereo not drawn) | - | 0 | - | 46.8 | 0 | - | 0 | 0
CN(C)S(=O)(=O)c1cccc(CSCc2cccc(S(=O)(=O)N(C)C)c2)c1 | 56.5 | 0 | 0 | 56.8 | - | 0 | 0 | 56.1
COc1cc2cc(C(=O)Nc3ccc4c(c3)OCCO4)[nH]c2cc1OC | 0 | 0 | 0 | 48.0 | - | 0 | 0 | 0
CCN(c1ccc(OC)cc1)c1ncnc2nc[nH]c12 | 0 | 0 | 0 | 38 | 0 | 0 | 0 | 0
CCOCC(=O)Nc1cc([N+](=O)[O-])ccc1OC | 0 | 0 | 0 | 0 | - | 0 | - | -
COc1ccc(C2CCc3cc4c(cc3C2=NOC(C)=O)OCO4)cc1OC (stereo not drawn) | - | 0 | - | 44.3 | 0 | - | 0 | 0
COc1cc2[nH]c(C(=O)Nc3ccc4c(c3)OCCO4)cc2c(OC)c1OC | 0 | 0 | 0 | 0 | - | 0 | - | -
O=S(=O)(/C=C/C=C/S(=O)(=O)c1ccccc1)c1ccccc1 | 0 | 0 | - | 51 | 0 | - | 49 | 72
Cc1ccc(OCC(=O)NC(=S)Nc2ccccn2)c(Br)c1 | 0 | 0 | 0 | 50 | 0 | 0 | 0 | 0
O=C(CSc1nc2ccccc2s1)N/N=C/c1ccccc1C(=O)O | 0 | 0 | 0 | 43 | 0 | 0 | 0 | 0
CCN(CC)CC(C)(C)C(=O)/C=C/c1ccc(/C=C/C(=O)C(C)(C)CN(CC)CC)cc1 | 0 | 0 | - | 92.7 | 112.3 | - | 88.7 | 101.3
COc1cc(SC)ccc1C(=O)N1CCN(Cc2ccc3c(c2)OCO3)CC1 | 0 | 0 | 0 | 48 | - | 0 | 0 | 0
Cc1ccc(-c2cc(N)n[nH]2)cc1 | 0 | 0 | 0 | 0 | - | 0 | - | -
COc1ccc(-c2cscc2N)cc1 | - | - | - | 0 | - | - | - | -
SMILES | Gli-Sufu block | H9c2 protect | 697 NFkB inh | COUP-TFII inh | TAG inh | Jurkat NFkB inh | Gal4-VP16 ctr | NR2F2 inh conf
CC1(C)Oc2ccc3ccc(=O)oc3c2C[C@H]1O | 0 | 0 | 0 | 0 | 0 | 0 | - | -
CCc1cc(C(=O)NC2CCCc3c2cnn3-c2ccc(F)cc2F)no1 (stereo not drawn) | - | 0 | - | 53 | 0 | - | 0 | 0
Cc1[nH]c2ccccc2c1CC(=O)Nc1ccc(Nc2cccnc2)c(-c2ccc(OC(F)(F)F)cc2)c1 | - | - | - | 0 | - | - | - | -
COC(=O)c1ccc(-c2nc3cc(N)ccc3o2)cc1 | 0 | 0 | 0 | 41 | - | 0 | 22 | 0
CC(C)CNc1cccc2c1S(=O)(=O)N(Cc1cn(Cc3cccc(F)c3)nn1)Cc1ccccc1O2 | - | - | - | 0 | - | - | - | -
O=C(Cc1coc2cc3c(cc12)CCC3)OCC(=O)N1CCCC1=O | 0 | 0 | 0 | 44 | 0 | 0 | 28 | 0
CCN(CC)S(=O)(=O)c1cc(NC(=O)c2ccc(-n3cncn3)c([N+](=O)[O-])c2)ccc1C | 0 | 0 | 0 | 54.0 | 0 | 0 | 0 | 0
O=C(c1ccccc1)N1CCC(c2nc(-c3ccc(S(=O)(=O)N4CCOCC4)cc3)no2)CC1 | 0 | 0 | 0 | 0 | 0 | 0 | - | -
COc1ccc(CN2CCC(CNC(=O)Nc3ccc(C)c(F)c3)CC2)cc1 | - | - | - | 0 | - | - | - | -
CC1=CC2C(C(O)CC3(C)C2CC(C)C32OCOC23COCO3)C2(C)C/C(=C\O)C(=O)C=C12 (stereo not drawn) | 0 | 0 | - | 52 | 0 | - | 21 | 42
C[N+](C)(C)CCC(=O)N1C/C(=C/c2ccccc2)C(=O)/C(=C\c2ccccc2)C1 | 0 | 0 | - | 72 | 0 | - | 22 | 0
C[C@H]1C2CC(OC(=O)Nc3ccc(C#N)cc3)C(C2)[C@H]2CCCCN21 (stereo partly drawn) | - | - | - | 0 | - | - | - | -
Cc1nc2ccc(C(=O)N3CCN(C(=O)OCc4ccccc4)CC3)cc2n1C1CCCC1 | - | - | - | 0 | - | - | - | -
O=C(N[C@@H](Cc1cccnc1)C(=O)N1CCC[C@H]1C(=O)NCCc1ccccc1Cl)c1cccs1 | - | - | - | 0 | - | - | - | -
COc1cccc(OCCn2cc(C(=O)c3ccco3)c3ccccc32)c1 | 0 | 0 | 0 | 0 | - | 0 | - | -
COC(=O)c1ccc(Oc2ccc(S(=O)(=O)N3CCCCC3)cc2N)cc1 | 0 | 0 | 0 | 39 | - | 0 | 0 | 0
Cc1cc(/C=C2\SC(=S)N(C)C2=O)c(C)n1-c1ccccc1O | 0 | 0 | 0 | 43 | 0 | 0 | 0 | 0
COc1ccc(C=Cc2ccc3ccccc3n2)c(OC)c1 | - | 0 | - | 47 | 0 | - | 0 | 0
N#Cc1ccc(S(=O)(=O)N2CCCc3nc(-c4ccccc4)ccc32)cc1 | - | - | - | 0 | - | - | - | -
Cc1ccc2c(c1)-c1c(cnn1CC(=O)O)CO2 | 0 | 0 | 0 | 0 | 0 | 0 | - | -
COC(=O)C1=C(C(=O)OC)[C@@]2([C@H](Cc3ccc(C)cc3)Nc3ccccc3)C=C[C@@H]1O2 | - | - | - | 48.8 | - | - | 0 | 0
CCCC1CCC2(CC1)CCC2OC(=O)Nc1ccc(F)cc1 (stereo not drawn) | - | - | - | 0 | - | - | - | -
COc1ccc(NC(=O)CCOc2cc(C)ccc2C)cc1S(=O)(=O)N1CCCCC1 | 0 | 0 | 0 | 41 | 0 | 0 | 0 | 0
COC(=O)c1cccc(Cn2ccc3ccc(-c4ccc5ccn(C(=O)c6ccccc6OC)c5c4)cc32)c1 | - | - | - | 0 | - | - | - | -
CCOc1ccccc1C(=O)Nc1cc2c(cc1N1CCCC1)n(CC)c(=O)n2CC | 58 | 0 | 0 | 41 | - | 0 | 0 | 0

Source: PubChem BioAssay
